High-throughput results (PubChem BioAssay)
Giardia killer – kills Giardia lamblia | AID 540267 | activity change, % at 7.66 µM, hits read low | 340,000 tested, 0.15% active | Giardia lamblia trophozoite viability; in the data active means activity change below about -80%; inconclusive means between about -30% and that limit;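 further: parasites exposed to compound for two days anaerobically before the ATP read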
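Trophozoite viability was measured as ATP-dependent luminescence, read 15-30 min after reagent addition. Before that, parasites at 100 cells/well were exposed to compounds for 48 h, anaerobically, at 37 deg C.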
VP16 counter – Gal4-VP16 reporter inhibition counter-screen; Drosophila S2 Gal4-VP16 UAS-luciferase, luminescence, 20 h; Potency, µM (series often up to 53.6 µM), usual class: inhibitors; 310,000 tested, 3.5% active; AID 2546;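 further: Gal4-VP16 expression switched on by copper sulfate through the metallothionein promoter; nearly all actives have a fitted effect of over 50% in size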
MCF10A rereplic – inducers of DNA re-replication in MCF 10A breast cells; AID 624296; Potency, µM (series often up to 46.1 µM), most hits filed as activators; 350,000 tested, 2.9% active; MCF 10A DNA re-replication, Hoechst nuclear intensity, 48 h; further: nearly all actives have a fitted effect of over 50% in size
Chronic BCR inh – inhibitors of chronic active B-cell receptor signaling; AID 493014; 340,000 tested, 0.05% active; ABC-DLBCL IkBa-CBG/CBR reporter, luminescence ratio, 4 h; Potency, µM (doses to about 46.1 µM), most hits filed as inhibitors; active means well fitted inhibition curve with a large enough effect in the signal ratio, with a control signal flat, not every such curve was filed as active; inconclusive means small, poorly fitted or top-dose-only effect, or effect the other way, or a change in a side signal; the % refers to the signal ratio
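TMD8 ABC-DLBCL cells carrying doxycycline-inducible green luciferase fused to IkappaBalpha plus unfused red luciferase were exposed to compounds (up to 46 uM) for 4 hrs at 37C. Activity came from the overlap-corrected green/red luminescence ratio.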
SW480 rereplic – induces DNA re-replication in SW480 colon adenocarcinoma cells; SW480 DNA re-replication, Hoechst DNA content imaging, 48 h; Potency, µM (doses to about 46.1 µM), hits mostly activators; 340,000 tested, 1.8% active; AID 624297; further: nearly all actives have a fitted effect of over 55% in size
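DNA re-replication was detected as more nuclei of elevated Hoechst intensity after 48 hr exposure to compound (23 nL pinned per well of 250 cells).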
RORg inh – inhibitors of mouse ROR gamma transcriptional activity | P51450 | Drosophila S2 Gal4-RORgamma UAS-luciferase reporter, 20 h | Potency, µM (series often up to 53.6 µM), actives largely listed as inhibitors | 310,000 tested, 5.4% active | AID 2551; further: nearly all actives have a fitted effect of over 60% in size
Target sequence (P51450 whole entry, looked up, the tested form may be a part): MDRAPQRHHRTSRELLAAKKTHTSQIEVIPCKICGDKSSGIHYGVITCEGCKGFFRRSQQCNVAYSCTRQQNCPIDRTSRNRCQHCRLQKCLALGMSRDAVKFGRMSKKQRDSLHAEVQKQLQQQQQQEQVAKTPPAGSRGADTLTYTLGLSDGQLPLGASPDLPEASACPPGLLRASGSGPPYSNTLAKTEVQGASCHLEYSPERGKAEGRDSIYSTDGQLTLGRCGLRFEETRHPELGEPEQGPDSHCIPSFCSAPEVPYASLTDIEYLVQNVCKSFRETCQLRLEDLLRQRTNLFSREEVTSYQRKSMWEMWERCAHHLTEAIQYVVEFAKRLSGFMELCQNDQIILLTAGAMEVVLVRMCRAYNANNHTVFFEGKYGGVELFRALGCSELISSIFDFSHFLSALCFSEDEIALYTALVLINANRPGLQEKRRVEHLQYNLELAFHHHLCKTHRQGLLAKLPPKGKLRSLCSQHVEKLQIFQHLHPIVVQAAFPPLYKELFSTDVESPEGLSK
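Schneider cells (Drosophila), stable Gal4 DBD–ROR gamma + UAS-luc; 1 hr cmpd preincubation; Cu2+ induction 700 uM final; 20 hr ambient; luminescence.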
Of the large screens only hits and unclear results are named; the others gave an inactive call. Rows were chosen to be rich in hits. Some 8.3% of all compounds tested hit in one or more screens of this group. Unless noted, the call rests on the fitted dose curve; in most records, active means well fitted curve in the direction sought with a large enough effect; inconclusive means small, poorly fitted or top-dose-only effect, or another doubt; inactive means no such curve, though single readings can be large; an effect the other way counts as inactive or inconclusive.

C=CCn1c(SCC(=O)C(C)(C)C)nnc1-c1ccccn1	none
CC(=O)c1c(C)[nH]c(C(=O)N2CCN(c3cc(Cl)ccc3C)CC2)c1C	MCF10A rereplic 10µM, SW480 rereplic 9.2µM
CCCCCCSc1ccc(-c2nc3ccc(Cl)cn3c2NCCCC)cc1OC	MCF10A rereplic inconclusive (no result: VP16 counter, RORg inh)
CCOc1ccc(/C=C2/SC(=O)NC2=S)cc1	VP16 counter inconclusive, Chronic BCR inh inconclusive, RORg inh 11.2µM
O=C(NC(=Nc1nc2ccccc2o1)NC(=O)c1ccccc1)c1ccccc1	MCF10A rereplic inconclusive, Chronic BCR inh inconclusive
O=C(Nc1ccc(-n2cc(Br)cn2)cc1)c1ccncc1	Chronic BCR inh inconclusive, RORg inh inconclusive
Nc1nn(-c2ccccc2)c(N)c1N=Nc1ccccc1	MCF10A rereplic 5.8µM, Chronic BCR inh inconclusive, SW480 rereplic 5.17µM
O=C(CCCN1C(=O)/C(=C\c2cccs2)SC1=S)NNC(=O)c1cccnc1	VP16 counter inconclusive, Chronic BCR inh inconclusive, RORg inh 5.6µM
C=CCNc1nnc(SC2CC(=O)N(c3ccc(OC)cc3)C2=O)s1 (centres undefined)	VP16 counter 13µM, MCF10A rereplic 5.8µM, RORg inh 4.5µM
Cc1ccc(CN2C(=O)[C@@H]3Cc4c([nH]c5ccccc45)C(C)(C)N3C2=O)cc1	MCF10A rereplic inconclusive (no result: VP16 counter, Chronic BCR inh, RORg inh)
COc1ccc(/C=C(\C#N)C(=O)Nc2ccc3[nH]c(=O)[nH]c3c2)cc1	none
O=[N+]([O-])c1nn(-c2ccccc2)[n+]([O-])c1N1CCN(c2ccccc2)CC1	Giardia killer -81.1
COc1cc(C(=O)COC(=O)c2c(C)noc2C)cc(OC)c1OC	none (no result: VP16 counter, RORg inh)
CCCCCCCCC[n+]1cccc2c3ccccc3ccc21	VP16 counter 2.5µM, MCF10A rereplic inconclusive, Chronic BCR inh inconclusive, SW480 rereplic inconclusive, RORg inh 8.9µM
COC(=O)c1ccc(OCC2c3cc(OC)c(OC)cc3CCN2C(=O)c2ccccc2F)cc1 (centres undefined)	none (no result: Giardia killer, VP16 counter, MCF10A rereplic, SW480 rereplic, RORg inh)
COc1ccc(/C=C/C(=O)NCCc2ccc(OC)c(OC)c2)cc1	none
Cc1cc(C(F)(F)F)nn1Cc1n[nH]c(=S)n1-c1cccc(Cl)c1	VP16 counter inconclusive, MCF10A rereplic inconclusive, RORg inh 11µM
Cc1cc(/C=N/N2CCN(C)CC2)c(C)n1-c1ccccc1F	none
CSc1nnc(NC(=O)c2nc(S(=O)(=O)Cc3ccccc3)ncc2Cl)s1	VP16 counter inconclusive, MCF10A rereplic inconclusive, Chronic BCR inh inconclusive, SW480 rereplic inconclusive, RORg inh 12.6µM
Cc1c(Cl)cccc1NC(=S)N=Nc1c(O)n(CN2CCOCC2)c2ccccc12	VP16 counter 5µM, Chronic BCR inh 7.3µM, SW480 rereplic inconclusive, RORg inh 1.8µM
Cc1ccccc1C(=O)NN1CC(C(=O)OCc2ccc(Cl)c(Cl)c2)CC1=O (centres undefined)	none
N#C/C(=C/c1cn(-c2ccccc2)nc1-c1cccc(OCc2ccc(F)cc2)c1)C(=O)NCCCn1ccnc1	VP16 counter 11µM, MCF10A rereplic 10µM, SW480 rereplic inconclusive, RORg inh inconclusive
O=C(N/N=C/c1ccc2nccnc2c1)c1ccccc1O	VP16 counter inconclusive, Chronic BCR inh inconclusive, RORg inh 6.31µM (no result: Giardia killer, MCF10A rereplic, SW480 rereplic)
CC(C)C(=O)NC(c1ccc(Cl)cc1Cl)c1ccc2cccnc2c1O (centres undefined)	VP16 counter 3.2µM, SW480 rereplic inconclusive, RORg inh 4.5µM
CCOC(=O)c1c(NC(=O)C2=C(C)NC(=S)NC2c2ccccc2C(F)(F)F)sc(C)c1C (centres undefined)	VP16 counter 3.55µM, Chronic BCR inh inconclusive, SW480 rereplic inconclusive, RORg inh inconclusive
Cc1ccsc1C(=O)C1CCCN(Cc2cccn2-c2ccc(Cl)cn2)C1 (centres undefined)	MCF10A rereplic inconclusive, Chronic BCR inh inconclusive, SW480 rereplic 18µM
N#CCc1ccc(OC(=O)c2cnccc2C(F)(F)F)cc1	none
COc1ccc(-c2cc(C(=O)Nc3ccccc3N3CCOCC3)c3ccccc3n2)cc1OC	MCF10A rereplic 16.4µM, SW480 rereplic inconclusive
COc1ccc(-c2cc(C(=O)NNC3=NCCC3)c3c(C)nn(-c4ccccc4)c3n2)cc1	VP16 counter inconclusive, RORg inh 0.316µM
C[C@@H](C(=O)Nc1ccc2ccccc2c1)[C@H]1C[C@]1(C)[C@H](N)c1ccccc1	none (no result: MCF10A rereplic, Chronic BCR inh, SW480 rereplic)
CCC(Sc1ccccn1)C(=O)Nc1nnc(C)s1 (centres undefined)	MCF10A rereplic inconclusive, RORg inh 10µM
NS(=O)(=O)c1ccc(CCNC(=O)C(=O)NCC2OCCN2S(=O)(=O)c2ccc(F)cc2)cc1 (centres undefined)	none
CCOc1cc(C(=O)N/N=C/C(Br)=C/c2ccccc2)cc(OCC)c1OCC	MCF10A rereplic 1.3µM, Chronic BCR inh inconclusive, SW480 rereplic inconclusive
COc1cc(/C=N/NC(N)=S)cc(Br)c1OCc1ccccc1F	VP16 counter 4.5µM, MCF10A rereplic inconclusive, Chronic BCR inh inconclusive, RORg inh 1µM
Fc1ccc(C(c2ccc(F)cc2)N2CCN(CC=Cc3ccccc3)CC2)cc1	MCF10A rereplic inconclusive (no result: Giardia killer, VP16 counter, Chronic BCR inh, RORg inh)
COc1ccc(C(=O)N2C(=O)c3ccc(N)cc3C2=O)cc1	MCF10A rereplic inconclusive, SW480 rereplic inconclusive
S=C(c1nc2ccccc2[nH]1)N1CCOCC1	VP16 counter 6.31µM, Chronic BCR inh inconclusive, RORg inh 5.01µM
CC1CN(C2CCCCC2)C(=S)NC1=O (centres undefined)	none (no result: VP16 counter, Chronic BCR inh, RORg inh)
Cc1ccnc(N2C(=O)c3cccc4c([N+](=O)[O-])ccc(c34)C2=O)c1	MCF10A rereplic 4.6µM, SW480 rereplic 3.7µM, RORg inh 6.3µM
COc1ccc(-n2c(=S)[nH]c3cc(C(=O)NCc4ccccc4OC)ccc3c2=O)c(OC)c1	VP16 counter 14µM, RORg inh 14µM
O=C(N/N=C/c1cc(Br)c(O)c(Br)c1)c1cccc(C(F)(F)F)c1	MCF10A rereplic inconclusive
Cc1ccc(C2=N/C(=C\c3ccc(F)cc3)C(=O)N2)cc1	MCF10A rereplic inconclusive, Chronic BCR inh inconclusive, SW480 rereplic 15µM (no result: VP16 counter, RORg inh)
O=C(CCNC(=O)c1ccccc1)NCC1CCCCC1	none
Nc1nc(N)c2cc(Sc3ccc4ccccc4c3)ccc2n1	VP16 counter inconclusive, MCF10A rereplic 16µM, Chronic BCR inh inconclusive, SW480 rereplic inconclusive, RORg inh inconclusive
CC1(C)C(=O)NC(=O)N1Cc1ccccc1	MCF10A rereplic inconclusive, Chronic BCR inh inconclusive (no result: VP16 counter, RORg inh)
Cc1ccc(NC(=O)[C@@]2(CC(=O)O)CC(/C=C/c3ccccc3)=NO2)c(C)c1	none
Cc1ccc(N2C(=O)c3cccc4c([N+](=O)[O-])ccc(c34)C2=O)c2cccnc12	Giardia killer inconclusive, MCF10A rereplic 2.6µM, SW480 rereplic 2.1µM
CCC(C)n1c(=S)[nH]c2ccccc2c1=O (centres undefined)	VP16 counter 4.47µM, Chronic BCR inh inconclusive, RORg inh 0.891µM
CC1(C)CC2(CC(c3ccccc3F)c3cc(Cl)c(O)cc3O2)NC(=S)N1 (centres undefined)	VP16 counter inconclusive, Chronic BCR inh inconclusive, RORg inh 11.2µM
Cc1ccc(-n2nnnc2SCC(=O)Nc2ccc3c(c2)COC3=O)cc1C	none (no result: VP16 counter)
CCOC(=O)NC(=S)Nc1ccc(C(C)(C)C)cc1	VP16 counter 10µM, Chronic BCR inh inconclusive, RORg inh 2µM
